Results from PubChem BioAssay (NCATS).
Values joined by “and” are separate entries in the source; they are usually repeats but may differ in a detail not shown here. Equal values may be shown once. Records with an inconclusive call do not appear. Active and inactive are the calls of the source. Unless noted, the call rests on the fitted dose curve; in most records, active means well fitted curve in the direction sought with a large enough effect; inconclusive means small, poorly fitted or top-dose-only effect, or another doubt; inactive means no such curve, though single readings can be large; an effect the other way counts as inactive or inconclusive.

Assays:
[1] = qHTS assay for small molecule disruptors of the mitochondrial membrane potential - 1 hr assay (AID 651754; calls by dose curve; further: on the % scale 0 is the no-effect control and ±100 the full control effect; nearly all actives have a fitted effect of over 35% in size)
Procedure, shortened: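 HepG2 cells, attached overnight at 37C, were exposed to compound or DMSO vehicle for 1 hr at 37C, 5% CO2, then stained with Mito-MPS dye for 30 min. Red aggregate versus green monomer fluorescence reports membrane potential.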

[2] = qHTS assay for small molecule disruptors of the mitochondrial membrane potential - 5 hr assay (AID 651755; calls by dose curve; further: on the % scale 0 is the no-effect control and ±100 the full control effect; nearly all actives have a fitted effect of over 40% in size)
Procedure, shortened: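 HepG2 cells, attached overnight at 37C, were exposed to compound or DMSO for 5 hr at 37C, 5% CO2. Mito-MPS dye was then added for 30 min, and fluorescence read at 490/535 nm (monomers) and 540/590 nm (aggregates).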

[3] = target: Tumor necrosis factor (Homo sapiens) (UniProt P01375); assay: qHTS assay to identify small molecules that stimulate Tumor Necrosis Factor-alpha (TNF-alpha) secretion (AID 651757; active means well fitted curve in the direction sought with a large enough effect in the signal ratio; the % refers to the signal ratio; further: 0% is about no effect)
Procedure, shortened: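 THP-1 cells were exposed to compounds for 17 hrs at 37 C, after which secreted TNF-alpha was measured by homogeneous HTRF (TR-FRET) using cryptate- and XL665-labeled anti-TNF-alpha antibodies, read after 3 hr at room temperature.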

[4] = qHTS assay for environmental chemicals that activate the Aryl hydrocarbon Receptor (AhR) signaling pathway (AID 651777); settings: 1A2-DRE human hepatoma cells, luciferase, 24 h; activation: hits give high values; further: % of control where 0% means no effect; nearly all actives have a fitted effect of over 15% in size
Procedure, shortened: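 1A2-DRE human hepatoma reporter line; 1,200 cells/well; cmpd or DMSO 24 h, 37 C/5% CO2; One-Glo 30 min RT; luciferase lum.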

[5] = target: Peroxisome proliferator-activated receptor alpha (Homo sapiens) (UniProt Q07869); assay: qHTS assay for small molecule agonists of the peroxisome proliferator-activated receptor alpha (PPARalpha) signaling pathway (AID 651778); settings: PathHunter PPARalpha complementation, chemiluminescence, 6 h; hits give high values; further: % of control where 0% means no effect
Procedure, shortened: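 Cells plated at 2,000/well and held overnight at 37 C, 5% CO2, then compound added by pin tool for 6 hr; after PathHunter detection reagent and 60 min at room temperature, chemiluminescence from enzyme complementation was read.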

[6] = target: Nuclear receptor ROR-gamma (Homo sapiens) (UniProt P51449); assay: qHTS assay for small molecule antagonists of the retinoid-related orphan receptor gamma (ROR-gamma) signaling pathway (AID 651802); further: series mostly up to about 92 µM; on the % scale 0 is the no-effect control and ±100 the full control effect; nearly all actives have a fitted effect of over 60% in size
Procedure, shortened: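 CHO cells carrying TET-inducible ROR-gamma and an ROR response element–luciferase reporter were exposed to compound, then induced with doxycycline. After 16hr at 37C, luminescence was read; lower signal indicates antagonism.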

[7] = qHTS assay for small molecule agonists of the antioxidant response element (ARE) signaling pathway measured by Nrf2-dependant transcriptional activity (AID 720636; active means well fitted curve in the direction sought with a large enough effect in the repeat runs; an effect the other way counts as inactive or inconclusive;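 further: HepG2 cells with an ARE-driven luciferase reporter; % of control where 0% means no effect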)
Procedure, shortened: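 Cells: ARE-luc HepG2 with Nrf2-responsive luciferase. Medium contained 1% dialyzed FBS. Compound exposure lasted 16 hr at 37 C and 5% CO2, followed by ONE-Glo luciferase detection.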

[8] = qHTS assay for small molecule antagonists of the retinoid-related orphan receptor gamma (ROR-gamma) signaling pathway - cell viability counter screen (AID 720652; active means well fitted curve in the direction sought with a large enough effect in the repeat runs; an effect the other way counts as inactive or inconclusive;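 further: series mostly up to about 92 µM; compound exposure lasted 16 hr before ATP read; on the % scale 0 is the no-effect control and ±100 the full control effect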)
Procedure, shortened: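 Counter screen in CHO cells carrying TET-inducible ROR-gamma and an ROR response element-luciferase reporter; cells plated 5 hr, compound pinned, doxycycline added, then 16 hr at 37 C. Viability read as intracellular ATP by CellTiter-Glo luminescence.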

[9] = qHTS assay for small molecule agonists of the antioxidant response element (ARE) signaling pathway measured by Nrf2-dependant transcriptional activity - cell viability counter screen (AID 720653; active means well fitted curve in the direction sought with a large enough effect in the repeat runs; an effect the other way counts as inactive or inconclusive; further: on the % scale 0 is the no-effect control and ±100 the full control effect); settings: ARE-bla HepG2 viability, CellTiter-Glo ATP luminescence, 16 h; hits give low values
Procedure, shortened: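 ARE-bla HepG2 cells (2,000/well) rested 5 hrs at 37C/5% CO2, then exposed to compounds in DMSO for 16 hrs. Viability was read in the same wells as intracellular ATP by luminescence, 30 min at room temperature after reagent addition.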

[10] = qHTS assay for cell viability of the p53RE-bla HCT-116 cell line (AID 743292); further: on the % scale 0 is the no-effect control and ±100 the full control effect; nearly all actives have a fitted effect of over 55% in size
Procedure, shortened: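 HCT-116 p53RE-bla cells seeded 4,000/well; 5 h at 37 C; compound (DMSO) added; 16 h at 37 C; CellTiter-Glo added, 30 min RT; luminescence read.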

[11] = target: Nuclear receptor subfamily 1 group I member 2 (Rattus norvegicus) (UniProt Q9R1A7); assay: qHTS assay for small molecule activators of the rat pregnane X receptor (rPXR) signaling pathway (AID 651751; call rule not given here; further: 0% is about no effect); settings: rPXR reporter cells, luciferase (One-Glo), 24 h
[12] = qHTS assay for small molecule activators of the human pregnane X receptor (PXR) signaling pathway (AID 720659; call rule not given here; further: 0% is about no effect)
[13] = qHTS assay for cell viability of HEK293 cells (AID 743288); settings: ATP luminescence (CellTiter-Glo), 18 h, hits give low values; further: on the % scale 0 is the no-effect control and ±100 the full control effect; nearly all actives have a fitted effect of over 50% in size
Procedure, shortened: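 Parental HEK293 cells were seeded at 2,000 cells/well, rested at least 5 h at 37 C, then exposed to compounds in DMSO for 18 h at 37 C. Viability was read as ATP-dependent luciferase luminescence after 30 min at room temperature.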

Tumor necrosis factor (Homo sapiens), sequence (P01375 whole entry, looked up): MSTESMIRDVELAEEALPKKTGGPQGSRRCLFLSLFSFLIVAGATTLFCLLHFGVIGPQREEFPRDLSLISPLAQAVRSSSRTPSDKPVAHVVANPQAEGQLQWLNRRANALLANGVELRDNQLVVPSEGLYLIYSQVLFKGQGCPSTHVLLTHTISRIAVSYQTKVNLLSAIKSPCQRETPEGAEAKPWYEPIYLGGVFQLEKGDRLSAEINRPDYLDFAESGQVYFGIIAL
Nuclear receptor subfamily 1 group I member 2 (Rattus norvegicus), sequence (Q9R1A7 whole entry, looked up): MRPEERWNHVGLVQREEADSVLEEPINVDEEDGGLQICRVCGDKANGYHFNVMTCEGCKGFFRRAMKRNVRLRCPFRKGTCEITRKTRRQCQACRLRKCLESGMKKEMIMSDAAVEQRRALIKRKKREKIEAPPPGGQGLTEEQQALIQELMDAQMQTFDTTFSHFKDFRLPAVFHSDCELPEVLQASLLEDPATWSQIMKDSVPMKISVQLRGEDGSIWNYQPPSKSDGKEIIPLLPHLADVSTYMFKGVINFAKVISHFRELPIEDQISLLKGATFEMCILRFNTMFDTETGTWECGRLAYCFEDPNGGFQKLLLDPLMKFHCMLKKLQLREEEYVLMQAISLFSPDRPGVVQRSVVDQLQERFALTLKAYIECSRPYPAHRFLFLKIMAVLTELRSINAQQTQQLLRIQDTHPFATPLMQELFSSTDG
Nuclear receptor ROR-gamma (Homo sapiens), sequence (P51449 whole entry, looked up): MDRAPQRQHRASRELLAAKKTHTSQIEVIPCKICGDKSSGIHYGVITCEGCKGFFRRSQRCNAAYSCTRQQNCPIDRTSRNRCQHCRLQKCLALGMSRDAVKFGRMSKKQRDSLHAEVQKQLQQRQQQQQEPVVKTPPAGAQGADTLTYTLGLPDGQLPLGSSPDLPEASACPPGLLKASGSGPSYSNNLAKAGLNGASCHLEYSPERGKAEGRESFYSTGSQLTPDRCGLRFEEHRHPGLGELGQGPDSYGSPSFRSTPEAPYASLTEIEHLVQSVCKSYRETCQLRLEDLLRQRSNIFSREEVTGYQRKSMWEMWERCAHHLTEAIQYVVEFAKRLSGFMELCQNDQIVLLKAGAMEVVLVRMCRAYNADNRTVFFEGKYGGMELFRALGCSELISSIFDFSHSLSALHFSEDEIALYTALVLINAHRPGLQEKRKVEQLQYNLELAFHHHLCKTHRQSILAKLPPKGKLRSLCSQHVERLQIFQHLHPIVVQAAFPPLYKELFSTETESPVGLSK
Peroxisome proliferator-activated receptor alpha (Homo sapiens), sequence (Q07869 whole entry, looked up): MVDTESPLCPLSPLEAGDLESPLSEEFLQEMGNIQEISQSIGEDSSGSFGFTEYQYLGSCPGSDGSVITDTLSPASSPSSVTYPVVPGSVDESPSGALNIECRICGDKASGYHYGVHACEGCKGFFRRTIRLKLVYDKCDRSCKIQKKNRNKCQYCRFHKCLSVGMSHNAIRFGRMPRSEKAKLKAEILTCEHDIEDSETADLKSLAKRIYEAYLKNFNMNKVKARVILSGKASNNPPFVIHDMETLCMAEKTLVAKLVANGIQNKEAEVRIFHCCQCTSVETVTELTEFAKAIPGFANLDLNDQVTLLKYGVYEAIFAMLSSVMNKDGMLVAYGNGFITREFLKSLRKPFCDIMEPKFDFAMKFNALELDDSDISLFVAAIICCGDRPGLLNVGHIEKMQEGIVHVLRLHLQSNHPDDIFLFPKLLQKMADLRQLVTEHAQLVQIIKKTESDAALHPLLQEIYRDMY

CC(=O)OCc1ccco1
inactive: Potency [1] | Potency [2] | Potency [3] | activation [4] 1.48% | max response [5] -0.503% | Potency [6] | outcome [7] | Potency [8] | max response [9] -8.3% | Potency [10] | max response [11] -1.61% | outcome [12]

CSCCC=O
inactive: Potency [1] | Potency [2] | Potency [3] | activation [4] -0.987% | max response [5] 13.7% | Potency [6] | outcome [7] | Potency [8] | max response [9] -0.733% | max response [13] 1.22% | Potency [10] | max response [11] 4.33%

Cc1cc(C)cc(N)c1
inactive: Potency [1] | Potency [2] | Potency [3] | activation [4] 2.65% | max response [5] -1.33% | Potency [6] | outcome [7] | max response [9] -5.34% | max response [13] -3.25% | Potency [10] | max response [11] 9.8% | outcome [12]

CC(=O)Nc1ccc(N)cc1
inactive: Potency [1] | Potency [2] | Potency [3] | activation [4] -0.109% | max response [5] 0.154% | Potency [6] | outcome [7] | Potency [8] | max response [9] 2.9% | max response [13] -3.85% | Potency [10] | max response [11] 9.42% | outcome [12]

Nc1ccccc1[N+](=O)[O-]
inactive: Potency [1] | Potency [2] | Potency [3] | activation [4] -0.331% | max response [5] -3.89% | Potency [6] | outcome [7] | Potency [8] | max response [9] -18.4% | max response [13] -7.67% | Potency [10] | max response [11] -0.731% | outcome [12]

CO[Si](CCCNCCC[Si](OC)(OC)OC)(OC)OC
inactive: Potency [1] | Potency [2] | Potency [3] | activation [4] -0.757% | max response [5] -5.87% | Potency [6] | outcome [7] | Potency [8] | max response [9] -1.66% | max response [13] 5.64% | Potency [10] | max response [11] 4.59% | outcome [12]

O=C1C=CCCC1
inactive: Potency [1] | Potency [2] | Potency [3] | activation [4] 0.397% | max response [5] 2.89% | Potency [6] | outcome [7] | Potency [8] | max response [9] 4.99% | max response [13] -6.57% | Potency [10] | max response [11] 0.149% | outcome [12]

O=C1OC(=O)c2c(Cl)c(Cl)c(Cl)c(Cl)c21
inactive: Potency [1] | Potency [2] | Potency [3] | activation [4] 0.646% and 1.03% | max response [5] 0.893% and -0.287% | Potency [6] | outcome [7] | Potency [8] | max response [9] 1.45% and 13.5% | max response [13] 5.35% and -3.52% | Potency [10] | max response [11] 0.139% and -2.42% | outcome [12]

C=CC(=O)OCCCC
inactive: Potency [1] | Potency [2] | Potency [3] | activation [4] 0.108% | max response [5] 0.0985% | Potency [6] | outcome [7] | Potency [8] | max response [9] -3.72% | max response [13] -0.0822% | Potency [10] | max response [11] 6.31% | outcome [12]

O=C1NC(=O)c2cc([N+](=O)[O-])ccc21
inactive: Potency [1] | Potency [2] | Potency [3] | activation [4] -0.349% | max response [5] -3.3% | Potency [6] | outcome [7] | Potency [8] | max response [9] -3.07% | max response [13] -4.71% | Potency [10] | max response [11] 1.8% | outcome [12]

CCCCCCC=O
inactive: Potency [1] | Potency [2] | Potency [3] | activation [4] -0.184% | max response [5] -2.2% | Potency [6] | outcome [7] | Potency [8] | max response [9] 14.6% | max response [13] 5.62% | Potency [10] | max response [11] -7.57% | outcome [12]

NC(=O)c1ccccc1[N+](=O)[O-]
inactive: Potency [1] | Potency [2] | Potency [3] | activation [4] -0.127% | max response [5] -0.939% | Potency [6] | outcome [7] | Potency [8] | max response [9] -0.414% | max response [13] 7.1% | Potency [10] | max response [11] -1.43% | outcome [12]

O=C(O)c1ccccc1[N+](=O)[O-]
inactive: Potency [1] | Potency [2] | Potency [3] | activation [4] -1.41% | max response [5] -2.24% | Potency [6] | outcome [7] | Potency [8] | max response [9] -13.2% | max response [13] 3.94% | Potency [10] | max response [11] 0.256% | outcome [12]

CC(=O)OCCC(C)C
inactive: Potency [1] | Potency [2] | Potency [3] | activation [4] 0.441% | max response [5] -9.14% | Potency [6] | outcome [7] | Potency [8] | max response [9] -11% | max response [13] 3.44% | Potency [10] | max response [11] 8.07% | outcome [12]

Cc1cccc2ccccc12
inactive: Potency [1] | Potency [2] | Potency [3] | activation [4] -0.124% | max response [5] -1.89% | Potency [6] | outcome [7] | Potency [8] | max response [9] -3.61% | max response [13] 1.12% | Potency [10] | max response [11] 3.98% | outcome [12]

C=CCOC(=O)COCCC(C)C
inactive: Potency [1] | Potency [2] | Potency [3] | activation [4] -0.312% | max response [5] -5.81% | Potency [6] | outcome [7] | Potency [8] | max response [9] 5.49% | max response [13] -0.0294% | Potency [10] | max response [11] -3.06% | outcome [12]

Cc1nc2ccc(Cl)cc2[nH]1
inactive: Potency [1] | Potency [2] | Potency [3] | activation [4] 3.58% | max response [5] -1.28% | Potency [6] | outcome [7] | Potency [8] | max response [9] -4.37% | max response [13] 5.07% | Potency [10] | max response [11] -1.68% | outcome [12]
